The list is a sample of the results.
TNAP inh pNP = human TNAP inhibition, p-nitrophenol detection | purified TNAP, pNPP hydrolysis, absorbance 405 nm | inhibition, % at 20 µM | 21,000 tested, under 10 active | AID 615;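 note: 0% = DMSO only wells and 100% = 1 mM levamisole wells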
Target sequence (P05186 whole entry, looked up): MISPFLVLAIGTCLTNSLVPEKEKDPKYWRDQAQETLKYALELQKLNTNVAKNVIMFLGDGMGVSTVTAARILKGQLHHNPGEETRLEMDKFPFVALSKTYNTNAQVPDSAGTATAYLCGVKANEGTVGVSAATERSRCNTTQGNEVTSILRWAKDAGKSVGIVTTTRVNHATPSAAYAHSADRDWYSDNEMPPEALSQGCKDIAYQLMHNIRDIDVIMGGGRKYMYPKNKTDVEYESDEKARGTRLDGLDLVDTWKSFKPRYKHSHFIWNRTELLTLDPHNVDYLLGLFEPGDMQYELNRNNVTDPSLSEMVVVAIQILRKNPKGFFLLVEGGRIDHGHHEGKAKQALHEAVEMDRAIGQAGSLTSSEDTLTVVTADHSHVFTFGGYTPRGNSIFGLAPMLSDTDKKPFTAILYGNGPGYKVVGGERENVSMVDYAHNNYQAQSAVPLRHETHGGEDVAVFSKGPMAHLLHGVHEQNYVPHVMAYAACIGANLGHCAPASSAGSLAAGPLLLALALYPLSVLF
TNAP inh Pi = blocks human TNAP phosphate release; P05186; purified TNAP, pNPP, malachite green phosphate absorbance; inhibition, % at 20 µM; 21,000 tested, under 10 active; AID 614
Numbers without * were called inactive.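 Rule for the calls: active = inhibition above 50% at the 20 µM single-dose screen; inactive = the rest.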

CCc1nnc(NC(=O)C2CCN(c3nc(C)cc(C)n3)CC2)s1 was read as TNAP inh pNP 6 and TNAP inh Pi 18.
CN(C1CCCCC1)S(=O)(=O)c1ccc(Cl)c(C(=O)O)c1 was read as TNAP inh pNP -3 and TNAP inh Pi 4.
Screening COC(=O)CCCC(=O)N1CCOCCN(C(=O)CCCC(=O)OC)CCOCC1 returned TNAP inh pNP 2 and TNAP inh Pi 7.
`Cc1ccc(NC(=O)CS(=O)CC(=O)Nc2ccc3c(c2)OCO3)cc1Cl` (stereo not given) gave TNAP inh pNP 5 and TNAP inh Pi -4.
Screening CCCCN(CCCC)CCNC(=O)Cc1nc2c(c(=O)[nH]c(=O)n2C)n1C returned TNAP inh pNP 8 and TNAP inh Pi 9.
`CCc1nc2c(sc3nc(N4CCOCC4)c4c(c32)CC(C)(C)OC4)c(=O)o1` gave TNAP inh pNP 5 and TNAP inh Pi 8.
Cc1sc2c(=O)n3c(nc2c1C(=O)NCCCN1CCOCC1)CCCCC3 was read as TNAP inh pNP 5 and TNAP inh Pi 12.
For Cc1ccc2c(c1)[nH]c1c(=O)n(Cc3ccccn3)cnc12 the results were TNAP inh pNP 4 and TNAP inh Pi 9.
CN1CCC(OC(=O)COc2ccc(C(C)(C)C)cc2)CC1 was read as TNAP inh pNP 2 and TNAP inh Pi 8.
Cc1ccc(S(=O)(=O)Cn2cnnn2)cc1 was read as TNAP inh pNP 4 and TNAP inh Pi 2.
Screening O=C(Nc1c(C(=O)N2CCOCC2)cnn1-c1ccccc1Cl)c1ccco1 returned TNAP inh pNP 0 and TNAP inh Pi 5.
CCNC(=O)c1sc(-c2ccccc2)nc1C was read as TNAP inh pNP 0 and TNAP inh Pi 7.
For C1CNCCNCCNCCN1 the results were TNAP inh pNP 1 and TNAP inh Pi 8.
CCOC(=O)C(O)(C1C(=O)CC(C)(C)CC1=O)C(F)(F)F (stereo not given) was read as TNAP inh pNP -1 and TNAP inh Pi 4.
For O=C(COC(=O)C1(c2ccc(F)cc2)CCCC1)N1CCN(C(=O)c2ccco2)CC1 the results were TNAP inh pNP 0 and TNAP inh Pi 6.
O=C(CSc1nc(-c2ccc(F)cc2)cs1)N1CCN(C(=O)c2ccco2)CC1 was read as TNAP inh pNP 0 and TNAP inh Pi 0.
Screening Cn1c(OCc2ccc3c(c2)OCO3)nc2c1c(=O)n(Cc1cccc(Cl)c1)c(=O)n2C returned TNAP inh pNP 5 and TNAP inh Pi 10.
Cc1cccc(C)c1NC(=O)C1CCCCN1C (stereo not given) was read as TNAP inh pNP 2 and TNAP inh Pi 9.
`CC(=O)OCCNC(=O)Cn1cnc2c1c(=O)n(C)c(=O)n2C` gave TNAP inh pNP -2 and TNAP inh Pi 7.
For O=C(NCc1ccccc1)NC1(C(=O)N2CCN(c3ccccc3)CC2)CCCCC1 the results were TNAP inh pNP -5 and TNAP inh Pi 4.
Screening Cc1cc(/C=C(/C#N)c2cccc(F)c2)c(C)n1-c1cccnc1 returned TNAP inh pNP 0 and TNAP inh Pi 0.
For COc1cccc2c(=O)c(C/C=C(/C)Cl)c(C)[nH]c12 the results were TNAP inh pNP -15 and TNAP inh Pi -4.
Screening CN1C(=O)c2oc3ccc(Br)cc3c(=O)c2C1c1ccncc1 (stereo not given) returned TNAP inh pNP 5 and TNAP inh Pi -2.
For COc1cccc(/C=N/n2c(C)c3c(C)nnc(C)c3c2C)c1O the results were TNAP inh pNP 3 and TNAP inh Pi 6.
Screening CC(C)n1cc(/C=C(\C#N)S(=O)(=O)c2ccccc2)c2ccccc21 returned TNAP inh pNP 3 and TNAP inh Pi 19.
For O=C(O)CCCCCNC(=O)CCn1cnc2ccccc2c1=O the results were TNAP inh pNP 8 and TNAP inh Pi -1.
CCOC(=O)CN1C(=O)C(O)(C2CCc3ccccc3C2=O)c2ccccc21 (stereo not given) was read as TNAP inh pNP 6 and TNAP inh Pi 6.
`CC(C)CCN1C(=O)c2ccc(C(=O)OCn3nnc4ccccc4c3=O)cc2C1=O` gave TNAP inh pNP 5 and TNAP inh Pi 12.
Screening O=S(=O)(Cc1ccc(Cl)cc1)N1CCCC1 returned TNAP inh pNP -2 and TNAP inh Pi 3.
Screening CCOC(=O)CSC1=C(C#N)C(C)C2=C(CCCC2=O)N1 (stereo not given) returned TNAP inh pNP 4 and TNAP inh Pi 0.
`CCn1c(Cc2ccc(OC)cc2)nnc1SCC(=O)Nc1nc2ccccc2s1` gave TNAP inh pNP 3 and TNAP inh Pi 7.
Clc1ccc(OCc2nn3c(C4CCCCC4)nnc3s2)cc1 was read as TNAP inh pNP 8 and TNAP inh Pi 17.
`COc1ccccc1CCn1cnc2c3cc(C)ccc3n(C)c2c1=O` gave TNAP inh pNP 3 and TNAP inh Pi 9.
For COc1cc(-c2ccc(NC(=O)CN3CCCCC3)c(OC)c2)ccc1NC(=O)CN1CCCCC1 the results were TNAP inh pNP 0 and TNAP inh Pi 8.
Screening Cc1cccc(Cn2c(=O)c3c(nc4n3CCCN4Cc3ccccc3)n(C)c2=O)c1 returned TNAP inh pNP 4 and TNAP inh Pi 10.
Screening CCCC1=C(C(=O)OCC)C(c2ccc(N(C)C)cc2)n2ncnc2N1 (stereo not given) returned TNAP inh pNP 10 and TNAP inh Pi 13.
For O=C1CC(NCc2ccc3c(c2)OCO3)C(=O)N1Cc1ccc2c(c1)OCO2 (stereo not given) the results were TNAP inh pNP 0 and TNAP inh Pi 0.
`CCOC(=O)c1cnc(SCC(=O)Nc2sc(C)c(C)c2C#N)nc1N` gave TNAP inh pNP 7 and TNAP inh Pi 9.
O=C(NS(=O)(=O)c1ccc2c(c1)OCCO2)c1ccccc1 was read as TNAP inh pNP -8 and TNAP inh Pi 2.
Screening COc1ccc(-c2nc(-c3cccs3)c(-c3cccs3)[nH]2)cc1O returned TNAP inh pNP 5 and TNAP inh Pi -15.
For CCn1c(=O)c2cc(S(=O)(=O)NC3CCCCC3)ccc2n(CC)c1=O the results were TNAP inh pNP 0 and TNAP inh Pi 0.
Cc1ccc(C2CC(c3cccs3)n3nc(N)nc3N2)cc1 (stereo not given) was read as TNAP inh pNP 0 and TNAP inh Pi 0.
O=C(c1cccc(OC(F)F)c1)N1CCN(c2ncccn2)CC1 was read as TNAP inh pNP 6 and TNAP inh Pi 8.
For CCOc1ccc(-c2n[nH]c(C)c2Oc2ccc(OC)cc2)c(O)c1 the results were TNAP inh pNP 1 and TNAP inh Pi 16.
COC(=O)c1sc(NC(=O)c2cnccn2)c(C(=O)OC)c1C was read as TNAP inh pNP 1 and TNAP inh Pi 12.
For COc1ccc(OC)c(N(CC(=O)NCc2cccnc2)S(C)(=O)=O)c1 the results were TNAP inh pNP 1 and TNAP inh Pi 7.
Screening N#CC(C(=O)NC1CCCCC1)c1nc2ccccc2nc1N1CCCCC1 (stereo not given) returned TNAP inh pNP 2 and TNAP inh Pi 6.
Oc1ccc(N2CCN(C(c3cccs3)c3nnnn3CCc3ccccc3)CC2)cc1 (stereo not given) was read as TNAP inh pNP 3 and TNAP inh Pi 6.
Screening Cc1ccc(NC(=O)c2cccc(N3C(=O)CCC3=O)c2)nc1 returned TNAP inh pNP 5 and TNAP inh Pi 11.
For O=C(c1cccc(F)c1)N1CCN(C(=O)c2cc(-c3ccc(Cl)cc3Cl)on2)CC1 the results were TNAP inh pNP 8 and TNAP inh Pi 18.
Screening O=C(CC12CC3CC(C1)CC(CC(=O)N1CCCC1)(C3)C2)N1CCCC1 returned TNAP inh pNP 3 and TNAP inh Pi -10.
